Screening results deposited in PubChem BioAssay by National Center for Advancing Translational Sciences (NCATS).
Sampled rows, rich in hits. Any-hit rate of the full collection: about 8.9%.
KB-3-1 cytotox: kills parental KB-3-1 adenocarcinoma cells; KB-3-1 viability, CellTiter-Glo ATP luminescence, 72 h; Potency, µM (top dose mostly 46.1 µM), hits mostly cytotoxic; actives 1.4% (n = 400,000); AID 1347075; note: nearly all actives have a fitted effect of over 60% in size
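Cytotoxicity measured as CellTiter-Glo luminescence after 72 h at 37 C. Compound titrations were pinned onto drug-naive KB-3-1 parental adenocarcinoma cells grown in DMEM with 10% FBS, and normalized data fitted to concentration-response curves.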
DRD3 agonist: D3 dopamine receptor (human) agonism | P35462 | D3R DiscoveRx beta-arrestin cells, luminescence, 90 min | max activation, % | actives 0.58% (n = 410,000) | AID 652048; in the data active = max activation above about 30%
Target sequence (P35462 whole entry, looked up): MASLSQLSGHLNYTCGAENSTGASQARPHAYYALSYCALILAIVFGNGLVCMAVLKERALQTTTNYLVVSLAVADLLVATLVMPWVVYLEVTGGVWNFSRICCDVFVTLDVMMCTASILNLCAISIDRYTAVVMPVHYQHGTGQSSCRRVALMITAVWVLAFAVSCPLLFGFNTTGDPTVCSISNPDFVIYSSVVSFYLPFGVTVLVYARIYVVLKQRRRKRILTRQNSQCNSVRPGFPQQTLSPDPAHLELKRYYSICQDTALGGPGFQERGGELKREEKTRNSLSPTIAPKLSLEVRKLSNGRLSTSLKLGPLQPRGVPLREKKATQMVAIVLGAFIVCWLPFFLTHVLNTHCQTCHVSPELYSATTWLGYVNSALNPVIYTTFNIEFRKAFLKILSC
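Agonist mode: compounds and dopamine controls were applied to plated cells for 90 min at 37 degrees C after an overnight attachment at 1500 cells/well. Luminescent read-out followed 30 - 60 minutes at room temperature with DiscoveRx detection reagent.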
KB-V1 MDR tox: kills drug-selected multidrug resistant KB-V1 cells | AID 1347076 | KB-V1 MDR cells viability, CellTiter-Glo, 72 h | Potency, µM (highest dose often 46.1 µM), usual class: cytotoxic | actives 3.4% (n = 400,000); note: nearly all actives have a fitted effect of over 60% in size
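qHTS viability screen in drug-selected KB-V1 MDR cells: 72 h compound treatment at 37 degrees C, ATP luminescence end point.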
SW480 rerep: inducers of DNA re-replication in SW480 colon cancer cells; SW480 DNA re-replication, Hoechst DNA content imaging, 48 h; Potency, µM (doses to about 46.1 µM), actives largely listed as activators; actives 1.8% (n = 340,000); note: nearly all actives have a fitted effect of over 55% in size
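SW480 cells exposed to compounds for 48 hr at 37 C, 5% CO2, then Hoechst-stained 40 min. Nuclear DNA content imaged by fluorescence scanning (405 nm excitation, 500-530 nm emission); re-replication scored as increased high-intensity nuclei.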
D3 antag: D3 dopamine receptor (human) antagonism; P35462; D3R cells, DiscoveRx beta-arrestin luminescence, antagonist mode; hits give low values; max response, negative = inhibition, %; actives 2.5% (n = 360,000); AID 652054; in the data active = max response below about -50%; inconclusive = no clear call, values can overlap the other calls
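Cells plated overnight at 1500 cells/well, then exposed to library compounds with dopamine controls for 90 minutes at 37 degrees C. DiscoveRx reagent added for 30–60 minutes at room temperature; luminescence read, quantitative HTS format.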
MCF10A rerep: induces DNA re-replication in MCF 10a normal breast cells | Potency, µM (titrated, usually from 46.1 µM), actives largely listed as activators | actives 2.9% (n = 350,000) | MCF 10A DNA re-replication, Hoechst nuclear intensity, 48 h | AID 624296; note: nearly all actives have a fitted effect of over 50% in size
A number is an active result; i = inactive; ? = inconclusive; nt = not tested or not shown. Unless noted, calls come from the whole dose curve; as a rule, active = well fitted curve in the direction sought with a large enough effect; inconclusive = small, poorly fitted or top-dose-only effect, or another doubt; inactive = no such curve, though single readings can be large; an effect the other way counts as inactive or inconclusive.

SMILES	KB-3-1 cytotox	DRD3 agonist	KB-V1 MDR tox	SW480 rerep	D3 antag	MCF10A rerep
CCCC(=O)NC(c1ccccc1OC)c1ccc2cccnc2c1O (stereo not drawn)	?	i	?	?	i	i
O=C(CN1C(=O)c2cccc3cccc1c23)Nc1cccc(F)c1	i	i	i	nt	nt	nt
Cc1nn(C(C)C(=O)NCc2cccc(F)c2)c(=O)c2c1sc1ccccc12 (stereo not drawn)	i	i	i	nt	nt	nt
COc1cc(OC)c(NC(=O)Cn2cnc3c(nc4n3CCCCC4)c2=O)cc1Cl	i	i	i	nt	nt	nt
O=C(c1ccc(S(=O)(=O)c2cccc(Cl)c2)c([N+](=O)[O-])c1)N1CCN(Cc2ccccc2)CC1	?	i	?	?	i	21µM
Cc1cc(C)n(-c2nc3ccccc3nc2Nc2cc(Cl)ccc2C)n1	i	i	?	nt	nt	nt
CNC(C)C#Cc1ccc2sc3cccc(OC)c3c(=O)c2c1 (stereo not drawn)	i	i	i	7.3µM	i	?
CCOC(=O)N1CCN(C(=O)C[C@@H]2C[C@@]3(C(=O)OC)CC(C)(C)CC=C3N(Cc3cccc4ccccc34)C2=O)CC1	i	i	18µM	nt	i	nt
CC1=C(C(=O)Nc2ccc(CC(=O)NCc3ccccc3C)cc2)SCCO1	?	i	i	i	i	?
CCN1C(=O)C(=O)N(CC(=O)c2cc(C)n(C3CC3)c2C)C1=O	i	i	i	i	i	i
Clc1ccc(/C=C/c2ccncc2)cc1Cl	?	nt	i	nt	nt	nt
O=C(NCCc1ccccc1)C1CCN(S(=O)(=O)c2cccs2)CC1	i	i	?	i	i	i
Cc1[nH]c2ccccc2c1C(=O)CSC(=S)N1CCCCC1	i	i	13µM	i	i	i
Cc1ccnc(SCC(=O)N2CCCc3ccccc32)n1	i	i	i	i	i	i
CCOc1ccc(C2CC(=O)c3c([nH]c(C(=O)OCCOc4ccccc4)c3C)C2)cc1 (stereo not drawn)	i	i	i	nt	nt	nt
Cc1cc(C(=O)COC(=O)c2ccc3c(c2)NC(=O)CS3)c(C)n1CC1CCCO1 (stereo not drawn)	i	i	12µM	?	i	?
CC(=O)N(Cc1c(C)nn(-c2ccccc2)c1Cl)c1ccc(Cl)cc1	i	i	?	i	i	i
COc1ccc(-c2cn3c(n2)sc2cc(C(=O)Nc4cccc(SC)c4)ccc23)cc1	nt	77	nt	nt	nt	nt
Cc1cccc2cc(C#N)c(NCCNS(=O)(=O)c3ccccc3)nc12	i	i	?	?	i	20.6µM
CC(O)CNc1nc2c(c(=O)n(C)c(=O)n2C)n1Cc1cccc(Br)c1 (stereo not drawn)	?	i	15µM	i	i	?
COc1cccc(CNCCc2c[nH]c3ccccc23)c1OCc1ccc(F)cc1	?	i	16µM	?	i	?
CC(Sc1nc(NCc2ccccc2)nc(N(C)C)n1)C(=O)Nc1ccccc1 (stereo not drawn)	i	i	i	i	i	?
COc1ccccc1/C=C/C(=O)/C=C/c1ccccc1O	?	i	?	?	i	10µM
Cc1c(-c2nsc(NC(=O)c3ccc(Cl)cc3)n2)nnn1-c1ccc(C(C)C)cc1	i	i	i	nt	nt	nt
O=c1cc(CN2CCN(Cc3ccccc3)CC2)c2cc3c(cc2o1)CCC3	i	i	i	i	-61.9	i
SMILES	KB-3-1 cytotox	DRD3 agonist	KB-V1 MDR tox	SW480 rerep	D3 antag	MCF10A rerep
Nc1c2c(nc3sc4c(c13)CCCCC4)CCCCC2	?	i	8.2µM	i	i	?
N#C/C(=C/c1ccc(O)c(O)c1)C(=O)NCc1ccc(Cl)cc1	i	i	i	?	-50	i
CCCCCCCCCCC[N+](C)(C)CC/C=C1/c2ccccc2Sc2ccc(Cl)cc21	i	i	i	i	-124.0	i
Cc1cc(C)c(NC(=O)Cc2csc(C)n2)c(Cl)c1	nt	i	nt	nt	nt	nt
COc1ccc(N2C(=O)c3ccccc3C2=O)cc1	i	i	i	i	i	i
COc1cc(CNCc2ccncc2)cc(Br)c1OCc1ccccc1F	4.11µM	i	3.66µM	i	i	i
COc1cccc2c1cc1c(=O)n(CC(=O)N3CCN(c4ccc(Cl)cc4)CC3)nc(C)n12	nt	i	nt	nt	nt	nt
